Compound activity as filed in PubChem BioAssay.
Apoferritin bind: qHTS Assay for Identification of Novel General Anesthetics; Potency, µM (titrated, usually from 77.5 µM), inactives show top-dose activity change, negative = displacement, usual class: inhibitors; apoferritin/1-aminoanthracene competitive binding, fluorescence; 350,000 compounds, 0.074% hits; also: % is scaled to controls: 0 for no effect and ±100 for the full control effect; nearly all actives have a fitted effect of over 20% in size
Target sequence (P02791 2-175 limits assumed): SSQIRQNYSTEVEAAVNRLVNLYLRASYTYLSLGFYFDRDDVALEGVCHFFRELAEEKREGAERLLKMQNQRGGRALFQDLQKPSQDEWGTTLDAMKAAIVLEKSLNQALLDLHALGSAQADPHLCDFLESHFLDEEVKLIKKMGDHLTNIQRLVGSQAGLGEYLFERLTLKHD
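10 uM apoferritin + 50% sat. 1-AMA, PBS; cpd 10 min RT; Ex380/Em535 endpoint; normalized to free probe vs complex; 4-param Hill fit; propofol titration as pos. ctrl.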
HepG2 tox-1: qHTS for Inhibitors of TGF-b: Cytotox Counterscreen; Potency, µM (titrated, usually from 46.1 µM), inactives show at the top dose activity change, negative = cytotoxicity, most hits filed as cytotoxic; 410,000 compounds, 0.76% hits; HepG2 CAGA-GFP viability, ATP luminescence, 18 h; AID 588856, 2011
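CellTiter-Glo luminescence gave cytotoxicity after 18 hours at 37 degrees C. The cells were HepG2 CAGA-GFP in 1% FBS DMEM, stimulated with 500 pg/mL TGF-beta after compound addition. %Activity was normalised to no-cell wells (complete cell-killing) and DMSO (no toxicity), and curves were fitted and classified.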
TGFb SMAD3 inh: qHTS for Inhibitors of TGF-b; HepG2 CAGA-GFP TGF-b/SMAD3 reporter, GFP fluorescence, 18 h; TGF-beta stimulated, 500 pg/mL final; AID 588855, 2011; Potency, µM (doses to about 46.1 µM), without a hit: at the highest dose activity, negative = inhibition, actives largely listed as inhibitors; 410,000 compounds, 1.2% hits; also: % is scaled to controls: 0 for no effect and ±100 for the full control effect; nearly all actives have a fitted effect of over 65% in size
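Read-out: total well GFP (ex488/em500-530) summed from mean per-cell fluorescence. Cells: HEPG2 CAGA-GFP, 1% FBS DMEM, 18 h at 37 degrees C with 500 pg/mL final TGF-beta. Unstimulated wells served as the full-inhibition control; stimulated DMSO wells = 0%.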
ATXN2 expr inh: Primary qHTS for Inhibitors of ATXN expression. HEK-293 ATXN2-luciferase reporter, luminescence, 24 h. Potency, µM (highest dose often 57 µM), for inactives: at the highest dose activity change, negative = inhibition, most hits filed as inhibitors. 360,000 compounds, 0.72% hits. AID 1745845, 2022; also: % is scaled to controls: 0 for no effect and ±100 for the full control effect; nearly all actives have a fitted effect of over 55% in size
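qHTS (up to 57 uM final) was run with 24 h compound exposure of reporter cells at 37 °C. Each well was multiplexed: SteadyGlo luminescence measured ATXN2-luciferase expression after a fluorogenic Gly-Phe-AFC viability readout (25 uM final).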
S2 tox: Viability Counterscreen for Primary qHTS for Inhibitors of ATXN expression | S2 cells (HEK-293 line with an ATXN2-luciferase reporter) viability, CellTiter-Fluor protease fluorescence, 24 h | Potency, µM (doses to about 56.7 µM), usual class: cytotoxic | 400,000 compounds, 0.49% hits; also: nearly all actives have a fitted effect of over 40% in size
TGFb CAGA inh: qHTS for Inhibitors of TGF-b: Confirmation of Cherry Picks; 1,600 compounds, 63% hits; AID 720534, 2013; shares compounds with TGFb SMAD3 inh; HepG2 CAGA-GFP TGF-b reporter, GFP fluorescence, 18 h; cells stimulated with TGF-beta, 500 pg/mL; Potency, µM (top dose mostly 46.1 µM), without a hit: top-dose activity, negative = inhibition, hits mostly inhibitors; also: % is scaled to controls: 0 for no effect and ±100 for the full control effect; nearly all actives have a fitted effect of over 65% in size
HepG2 tox-2: qHTS for Inhibitors of TGF-b: Cytotox Counterscreen for Cherry Picks | AID 720535, 2013 | HepG2 CAGA-GFP viability, ATP luminescence, 18 h; cells stimulated with TGF-beta, 500 pg/mL | shares compounds with TGFb SMAD3 inh | 1,600 compounds, 27% hits | Potency, µM (series often up to 46.1 µM), without a hit: at the top dose activity, negative = cytotoxicity, usual class: inhibitors; also: % is scaled to controls: 0 for no effect and ±100 for the full control effect; nearly all actives have a fitted effect of over 70% in size
TGFb CCL64 inh: qHTS for Inhibitors of TGF-b: CCL64 Cells Orthogonal Assay for Cherry Picks; 1,600 compounds, 41% hits; shares compounds with TGFb SMAD3 inh; CCL64 CAGA-GFP reporter, TGF-b stimulated, GFP fluorescence, 18 h; AID 720536, 2013; Potency, µM (highest dose often 46.1 µM), for the others: top-dose activity, negative = inhibition, hits mostly inhibitors; also: nearly all actives have a fitted effect of over 65% in size
COP TGFb inh: qHTS for Inhibitors of TGF-b: Hit Validation in HepG2 Cells using COP promoter | shares compounds with TGFb SMAD3 inh | HepG2 COP-GFP TGF-b reporter, GFP fluorescence, 18 h; cells stimulated by added recombinant TGF-beta | Potency, µM (top dose mostly 46.1 µM), without a hit: at the highest dose activity, negative = inhibition, actives largely listed as inhibitors | 1,600 compounds, 3% hits; also: nearly all actives have a fitted effect of over 70% in size
* hit, by the source's call; i = inactive; ? = inconclusive; nt = no result given; [ ] = remark or other dose. Only some compounds are listed: those with a hit (about 2.4% of all), similar ones and a draw of the others. Calls follow the shape of the dose curve; as a rule, active = well fitted curve in the direction sought with a large enough effect; inconclusive = small, poorly fitted or top-dose-only effect, or another doubt; inactive = no such curve, though single readings can be large; an effect the other way counts as inactive or inconclusive. Potency is read from the fitted curve at half-maximal effect.

SMILES	Apoferritin bind	HepG2 tox-1	TGFb SMAD3 inh	ATXN2 expr inh	S2 tox	TGFb CAGA inh	HepG2 tox-2	TGFb CCL64 inh	COP TGFb inh
CCN(CC)c1ccc(/C=C/c2ccc3ccc(OC)cc3[n+]2CC)cc1	-11%	-10%	6.3µM*	nt	nt	2.9µM*	?	2.6µM*	25%
CCCS(=O)(=O)c1ccc(COC(=O)c2ccc(NC(C)=O)cc2)cc1	-21%	0%	?	13%	i	1%	7%	2%	-14%
COc1ccccc1Nc1c2c(nc3ccc(NC(=O)c4cccc(OC)c4OC)cc13)CCCC2	-15%	-57%	?	nt	nt	nt	nt	nt	nt
CCn1c(=O)c2cc(C(=O)NCCc3cc(OC)ccc3OC)sc2c2ccccc21	-4%	20%	-1%	5%	i	nt	nt	nt	nt
O=C(NCCN1CCOCC1)c1cnn(-c2nccc(-c3ccccc3C(F)(F)F)n2)c1C1CC1	nt	nt	nt	nt	i	nt	nt	nt	nt
Nc1cccc2nsnc12	-11%	27%	11%	-8%	i	nt	nt	nt	nt
COc1ccc(Nc2nc(N3CCCC3)nc3ccccc23)c(OC)c1	-2%	-58%	10µM*	10µM*	20µM*	?	?	?	66%
Cc1cc(C)c(S(=O)(=O)NC2CC3CCC2C3)c(C)c1 (stereo not given)	?	-30%	?	21%	i	?	-2%	-17%	-5%
Cc1ccn2c(Nc3ccc4c(c3)OCO4)c(-c3ccccn3)nc2c1	-3%	-5%	?	?	?	nt	nt	nt	nt
COc1ccc2c(C)nc(Nc3nc(-c4ccccc4)cc(=O)[nH]3)nc2c1	-11%	-59%	4µM*	-44%	?	2.3µM*	5.8µM*	?	16%
Nc1nc(-c2ccccc2)c(N=Nc2ccccc2Cl)s1	-16%	-92%	?	?	nt	nt	nt	nt	nt
Cc1ccc(S(=O)(=O)Nc2cccc3cccnc23)cc1	?	-35%	4µM*	5.6µM*	?	16µM*	-21%	8.2µM*	24%
CC(C)(C)c1ccc(Cn2cnc(-c3ccc([N+](=O)[O-])cc3)c2)cc1	?	-21%	8.9µM*	13%	i	21µM*	?	?	51%
COc1cccc2c1C(=O)C=C(C)C2=O	7%	-106%	?	?	nt	nt	nt	nt	nt
